Fewer than 10 of roughly 1,300 compounds were called active. The rule behind the calls is not given here. Only a sample is shown.

N-formyl peptide receptor 2 (Homo sapiens), sequence (P25090 whole entry, looked up): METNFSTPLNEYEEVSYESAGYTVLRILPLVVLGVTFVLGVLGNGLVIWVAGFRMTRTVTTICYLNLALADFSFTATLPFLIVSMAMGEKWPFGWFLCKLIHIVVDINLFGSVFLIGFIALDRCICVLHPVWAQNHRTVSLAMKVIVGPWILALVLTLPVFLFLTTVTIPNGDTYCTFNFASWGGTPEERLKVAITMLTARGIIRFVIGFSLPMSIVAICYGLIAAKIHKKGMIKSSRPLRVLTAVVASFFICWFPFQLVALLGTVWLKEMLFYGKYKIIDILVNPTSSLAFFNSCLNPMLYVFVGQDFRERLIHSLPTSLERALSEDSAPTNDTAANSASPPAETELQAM

This experiment concerns the target N-formyl peptide receptor 2 (Homo sapiens) (UniProt P25090). The experiment can be described thus: FPRL1 fluorescent ligand binding inhibitors, primary screen, selectivity assay for FPR ligand SAR project, cell-based, flow cytometry, HTS counterscreen (AID 725). As to conditions: FPRL1-expressing cells, stronger effect = higher value, concentration not given here. (Flow cytometry measures light scatter and fluorescence of single cells or particles in a stream.)
As usually defined, the inhibition is the relative decrease from the control value, in per cent. `Cc1cc(C)cc(N2C(=O)CSC2c2c(F)cccc2Cl)c1` (centres undefined): the inhibition was -8.8% (inactive).

Take `Cc1ccc(OC(=O)c2ccc(N3C(=O)c4cccc(N)c4C3=O)cc2)cc1C`: the inhibition was -3.5% (inactive).

In the case of `COc1ccc(Br)cc1CNC(=O)Cn1ncc2ccccc21`, the inhibition was -17.2% (inactive).

In the case of `O=C(c1ccccc1Br)N(Cc1ccc(F)cc1)Cc1ccco1`, the inhibition was -2% (inactive).

`COc1ccc(C2SCC(=O)N2c2ccccc2)cc1` (centres undefined): the inhibition was 0% (inactive).

Take `CN1C(=O)c2ccccc2C(C(=O)N2CCCCC2)C1c1cccs1` (centres undefined): the inhibition is -3.9% (inactive).

In the case of `CN(C)CCN1C(=O)C(O)=C(C(=O)c2cc3ccccc3o2)C1c1cccc(Oc2ccccc2)c1` (centres undefined), the inhibition is 1.3% (inactive).

For `CCN(C(=O)c1noc2c1CC(C)CC2)c1cccc(C)c1` (centres undefined), the inhibition was -9.6% (inactive).

For `CCN(CC)C(=O)c1c(NC(=O)c2cccc(C)c2)sc2c1CCCCC2`, the inhibition was 0.5% (inactive).

Turning to `CN(C)CCCN1C(=O)C(O)=C(C(=O)c2ccco2)C1c1ccccc1` (centres undefined), the inhibition is 9.4% (inactive).

Turning to `CCN(CC)C(=O)c1c(NC(=O)c2ccccc2F)sc2c1CCC(C)C2` (centres undefined), the inhibition is 2.2% (inactive).

With `O=C1C(=O)N(Cc2cccnc2)C(c2cccc(Br)c2)/C1=C(\O)c1ccccc1` (centres undefined), the inhibition was 4.9% (inactive).

As for `CCC(=O)N1c2ccccc2CC1C(=O)N1CCN(CC)CC1` (centres undefined), the inhibition is 5.1% (inactive).

On to `CCN1C(=O)C(=C2CCCC2)N(CC)C1=O`, for which the inhibition was 8% (inactive).

For `COC(=O)c1c(NC(=O)c2cccc(C)c2)sc2c1CCC(C)C2` (centres undefined), the inhibition is -8.1% (inactive).

For the compound `CC(C)c1ccc(C2/C(=C(\O)c3ccccc3)C(=O)C(=O)N2c2nc3ccccc3s2)cc1` (centres undefined), the inhibition was 0% (inactive).

For `CC(C)n1c(=O)c2oc3ccccc3c2n(Cc2ccccc2F)c1=O`, the inhibition was 11.7% (inactive).

In the case of `CCOc1cc(C2C(C(=O)c3ccco3)=C(O)C(=O)N2CC2CCCO2)ccc1O` (centres undefined), the inhibition was 0.5% (inactive).

For `C=CCOc1ccccc1/C=C1/C(=O)NN(c2ccc(C)c(Cl)c2)C1=O`, the inhibition was -5.7% (inactive).

With `CCCCn1c(=O)c2oc3ccccc3c2n(Cc2cccc(C)c2)c1=O`, the inhibition is -15.7% (inactive).

Regarding `COc1ccccc1-c1c(C)oc2c(CN3CCCCC3C)c(O)ccc2c1=O` (centres undefined), the inhibition was -3.9% (inactive).

For `Cc1cc(C)c(NC(=O)CSc2nncn3c2cc2oc(C)cc23)c(C)c1`, the inhibition was 13.3% (inactive).

Take `COc1ccccc1C1CC(=O)NC2=C1C(=O)CC(c1ccccc1Cl)C2` (centres undefined): the inhibition is 0.3% (inactive).

For `CCc1ccc(Oc2c(C(F)(F)F)oc3c(CN4CCOCC4)c(O)ccc3c2=O)cc1`, the inhibition was -5.8% (inactive).

Turning to `O=C1O[C@@H]2C[C@H]3C[C@@H]2[C@@H]1[C@H]3C(=O)N1CCc2ccccc21`, the inhibition was -14.7% (inactive).

As to `COC(=O)c1c(NC(=O)c2ccc(F)cc2)sc2c1CCC2`, the inhibition was -10.9% (inactive).

`Cc1onc(-c2c(Cl)cccc2Cl)c1C(=O)NC1CCCCC1`: the inhibition was -7.3% (inactive).

In the case of `COc1ccc(OC)c(C2/C(=C(\O)c3ccccc3)C(=O)C(=O)N2CCC(=O)O)c1` (centres undefined), the inhibition was -4.7% (inactive).

Regarding `O=C(Oc1ccc2c(=O)c(Oc3ccccc3Br)c(C(F)(F)F)oc2c1)c1cccs1`, the inhibition was -1.4% (inactive).

`CCc1ccc(Oc2c(C(F)(F)F)oc3cc(OCC(=O)OC4CCCCC4)ccc3c2=O)cc1`: the inhibition is 1.4% (inactive).

Consider `Cc1ccc(C)c(-c2n[nH]n3c2nc(=O)c2ccccc23)c1`, for which the inhibition was -23.5% (inactive).

Regarding `CC(C)CCN(Cc1ccco1)C(=O)c1noc2c1CCCC2`, the inhibition is -3% (inactive).

Take `COC(=O)c1c[nH]n2c(=O)c(C(C)C)c(C)nc12`: the inhibition is -13.8% (inactive).

On to `Cc1ccc(N2C(=O)CSC2c2ccc(C(C)(C)C)cc2)cc1F` (centres undefined), for which the inhibition is -16.2% (inactive).

Regarding `CCOC(=O)c1c(NC(=O)c2cccc(Cl)c2)sc2c1CCCC2`, the inhibition was 3.1% (inactive).

On to `CCc1cc2c(=O)c(-c3nc4ccccc4s3)c(C)oc2c(CN2CCCCC2)c1O`, for which the inhibition was -7.2% (inactive).

For `Cc1ccc(N2C(=O)C(=O)/C(=C(\O)c3ccc(Cl)cc3)C2c2cccnc2)cc1Br` (centres undefined), the inhibition is 4.5% (inactive).

For the compound `CCOC(=O)c1c(CC(C)C)csc1NC(=O)c1ccccc1F`, the inhibition was -1.5% (inactive).

For `O=C(C1=C(O)C(=O)N(CCN2CCOCC2)C1c1cccnc1)c1cccs1` (centres undefined), the inhibition is -0.7% (inactive).

Take `Cc1ccc(C)c(Cn2c(=O)cc(C)c3c(C)nn(-c4ccccc4)c32)c1`: the inhibition is -16.2% (inactive).

In the case of `CC(C)c1ccc(C2/C(=C(\O)c3ccc(F)cc3)C(=O)C(=O)N2CCN2CCOCC2)cc1` (centres undefined), the inhibition is 5.6% (inactive).

With `COC(=O)c1ccc(-c2ccco2)n1CC(=O)Nc1c(C)cc(C)cc1C`, the inhibition was -13.6% (inactive).

As for `CC1CCN(Cn2nc(-c3ccco3)n(-c3ccccc3)c2=S)CC1`, the inhibition was 6.9% (inactive).

Take `CCOC(=O)c1c(NC(=O)c2ccccc2C)sc2c1CCC(CC)C2` (centres undefined): the inhibition was -9.3% (inactive).

On to `CCOC(=O)c1c(NC(=O)c2ccc(OC)cc2)sc(C)c1C`, for which the inhibition was -3.8% (inactive).

As to `COc1ccc(C2C(C(=O)c3ccc(C)o3)=C(O)C(=O)N2Cc2cccnc2)cc1OC` (centres undefined), the inhibition was 2.3% (inactive).

As for `O=C(O)CCN1C(=O)C(=O)/C(=C(/O)c2ccccc2)C1c1ccccc1[N+](=O)[O-]` (centres undefined), the inhibition is 1.1% (inactive).

As for `O=C1C(=O)N(CCCN2CCOCC2)C(c2ccc(Cl)cc2)/C1=C(\O)c1ccccc1` (centres undefined), the inhibition was 6.2% (inactive).

Consider `NC(=O)c1c(NC(=O)C2C3C=CC(C3)C2C(=O)O)sc2c1CCCCC2` (centres undefined), for which the inhibition is 7.3% (inactive).

`CCOC(=O)COc1ccc2c(=O)c(-c3ccccc3OC)c(C(F)(F)F)oc2c1`: the inhibition is -6.1% (inactive).

Regarding `CCOC(=O)c1oc2cc(OCc3ccc(F)cc3)ccc2c(=O)c1-c1ccccc1OC`, the inhibition was 1.2% (inactive).

As for `COc1ccc(OC)c(C(=O)CC2(O)C(=O)N(C)c3ccccc32)c1` (centres undefined), the inhibition was 1.1% (inactive).

`COc1ccc(C2/C(=C(\O)c3ccccc3)C(=O)C(=O)N2CCN2CCOCC2)cc1` (centres undefined): the inhibition is 0.4% (inactive).

Regarding `O=C(C(Cc1ccccc1)N1Cc2ccccc2C1=O)N1CCOCC1` (centres undefined), the inhibition was -13.3% (inactive).

For `Cc1nnc(N2C(=O)C(=O)/C(=C(/O)c3ccccc3)C2c2ccc(Cl)cc2)s1` (centres undefined), the inhibition is -5% (inactive).

As for `Cc1ccc(C2/C(=C(\O)c3ccccc3)C(=O)C(=O)N2CCN2CCNCC2)cc1` (centres undefined), the inhibition is 7.6% (inactive).

As for `O=C(c1ccc(F)cc1)N(Cc1ccco1)Cc1ccccc1Cl`, the inhibition was -1.7% (inactive).

In the case of `CCCN(C(=O)[C@H]1[C@@H]2C[C@@H]3[C@H]1C(=O)O[C@@H]3C2)c1ccccc1F`, the inhibition was 15.9% (inactive).

In the case of `O=C1C(=O)N(Cc2cccnc2)C(c2ccc(F)cc2)/C1=C(\O)c1ccccc1` (centres undefined), the inhibition is 6.7% (inactive).

Turning to `CN1CCC2(CC1)N=C(c1ccccc1)C(=S)N2C(=O)c1ccc(Cl)cc1`, the inhibition is -2% (inactive).

For the compound `CCOC(=O)c1c(NC(=O)C2C3CCC(O3)C2C(=O)O)sc2c1CCC(CC)C2` (centres undefined), the inhibition is 0.3% (inactive).

As for `CCOC(=O)N1CCC(c2cc(=O)n3[nH]cc(C(=O)Nc4ccc(OCC)cc4)c3n2)CC1`, the inhibition was -5.2% (inactive).

Turning to `COc1ccc(N2C(=O)CSC2c2ccc(C(C)C)cc2)cc1` (centres undefined), the inhibition was 4.8% (inactive).

Consider `CCOC(=O)c1c(NC(=O)c2ccccc2)sc2c1CCC(C)C2` (centres undefined), for which the inhibition was -3.5% (inactive).

For `CCOC(=O)C(CC)Oc1ccc2c(=O)c(-c3ccc(OC)c(OC)c3)c(C(F)(F)F)oc2c1` (centres undefined), the inhibition was 7.8% (inactive).

`COc1cccc(C2C(C(=O)c3cc4ccccc4o3)=C(O)C(=O)N2CCN2CCOCC2)c1` (centres undefined): the inhibition was 2.7% (inactive).

On to `Cc1onc(-c2c(Cl)cccc2Cl)c1C(=O)N1CCCCCC1`, for which the inhibition was -6.1% (inactive).

Take `COCCN1C(=O)C(=O)/C(=C(/O)c2ccccc2)C1c1ccc(C(C)C)cc1` (centres undefined): the inhibition was 3.7% (inactive).

For `Cc1cccc(N2C(=O)CSC2c2ccc(Br)cc2)c1` (centres undefined), the inhibition was -3.9% (inactive).

Take `CN(C)c1ccc(C2C(C(=O)c3ccco3)=C(O)C(=O)N2CC2CCCO2)cc1` (centres undefined): the inhibition is -0.8% (inactive).

For the compound `COC(=O)c1c(NC(=O)c2cccc(Br)c2)sc(C)c1C`, the inhibition is 3.3% (inactive).

As to `O=C1C(=O)N(c2cccnc2)C(c2cccc(F)c2)/C1=C(/O)c1ccccc1` (centres undefined), the inhibition is -1.7% (inactive).

For the compound `Cc1cccc(C(=O)N(Cc2ccco2)Cc2ccccc2F)c1`, the inhibition is 14.7% (inactive).

`CC(C)OC(=O)c1c(NC(=O)C2CCCC2)sc2c1CCCC2`: the inhibition is -0.2% (inactive).

Turning to `COc1cc(C2C(C(=O)c3cc4ccccc4o3)=C(O)C(=O)N2CCN(C)C)ccc1O` (centres undefined), the inhibition was -0.3% (inactive).

In the case of `COC(=O)c1c[nH]n2c(=O)c3c(nc12)C(=O)N(Cc1ccccc1)C3`, the inhibition was -4.5% (inactive).

Take `O=c1c(-c2cccc(Cl)c2)c(C(F)(F)F)oc2c(CN3CCOCC3)c(O)ccc12`: the inhibition is 3.4% (inactive).

`CCc1c(C)sc(NC(=O)C2C3C=CC(C3)C2C(=O)O)c1C(=O)OC(C)C` (centres undefined): the inhibition was -6% (inactive).

For the compound `COc1ccc(OC)c(C2SCCN2S(=O)(=O)c2ccc(C)cc2)c1` (centres undefined), the inhibition is 6.1% (inactive).

Consider `COCCCN1C(=O)C(=O)/C(=C(/O)c2ccccc2)C1c1ccc(Br)cc1` (centres undefined), for which the inhibition was 3.8% (inactive).

`O=C1C(=O)N(c2nncs2)C(c2cccs2)/C1=C(/O)c1ccc(F)cc1` (centres undefined): the inhibition is -5.3% (inactive).

For `Cc1cccc(C(CC(=O)O)NS(=O)(=O)c2ccc(C)cc2C)c1` (centres undefined), the inhibition was -12.7% (inactive).

`CCc1cc2c(=O)c(-c3ccc4c(c3)OCO4)c(C(F)(F)F)oc2c(CN(C)C)c1O`: the inhibition is -3% (inactive).

For `C=CCN1C(=O)C2(/C(=C(/O)c3ccc(C)cc3)C(=O)C(=O)N2CC2CCCO2)c2ccccc21` (centres undefined), the inhibition is 0.9% (inactive).

Consider `CCOc1ccc(/C(O)=C2\C(=O)C(=O)N(c3nnc(C)s3)C2c2ccc(Br)cc2)cc1` (centres undefined), for which the inhibition was 1.9% (inactive).

Take `COc1cccc(NC(=O)C2CCC(=O)N2S(=O)(=O)c2ccccc2)c1` (centres undefined): the inhibition was -2.9% (inactive).

As to `CCCCn1c(=O)c2oc3ccccc3c2n(Cc2ccccc2F)c1=O`, the inhibition was -2.7% (inactive).

`O=C(O)CCN1C(=O)C(=O)/C(=C(/O)c2ccccc2)C1c1ccc(Br)cc1` (centres undefined): the inhibition was -4.1% (inactive).

For `O=C(C1=C(O)C(=O)N(CCN2CCOCC2)C1c1cccs1)c1ccco1` (centres undefined), the inhibition is -2% (inactive).

These data come from PubChem BioAssay AID725 (NMMLSC, 2007).
